Common to all, as to parameters: scale not given: direction of the effect not stated beside the values
For test [1], the target named is Protein translocase subunit SecA (Escherichia coli (strain K12)) (UniProt P10408). Briefly: Assay to Identify E. coli SecA ATPase Inhibitors. Conditions: 30 µM. In kind it is functional.
The target in test [2] is T1, Ubiquitin-activating enzyme e1, putative (Leishmania donovani (strain BPK282A1)) (UniProt E9BSI1).
T1 sequence (whole entry): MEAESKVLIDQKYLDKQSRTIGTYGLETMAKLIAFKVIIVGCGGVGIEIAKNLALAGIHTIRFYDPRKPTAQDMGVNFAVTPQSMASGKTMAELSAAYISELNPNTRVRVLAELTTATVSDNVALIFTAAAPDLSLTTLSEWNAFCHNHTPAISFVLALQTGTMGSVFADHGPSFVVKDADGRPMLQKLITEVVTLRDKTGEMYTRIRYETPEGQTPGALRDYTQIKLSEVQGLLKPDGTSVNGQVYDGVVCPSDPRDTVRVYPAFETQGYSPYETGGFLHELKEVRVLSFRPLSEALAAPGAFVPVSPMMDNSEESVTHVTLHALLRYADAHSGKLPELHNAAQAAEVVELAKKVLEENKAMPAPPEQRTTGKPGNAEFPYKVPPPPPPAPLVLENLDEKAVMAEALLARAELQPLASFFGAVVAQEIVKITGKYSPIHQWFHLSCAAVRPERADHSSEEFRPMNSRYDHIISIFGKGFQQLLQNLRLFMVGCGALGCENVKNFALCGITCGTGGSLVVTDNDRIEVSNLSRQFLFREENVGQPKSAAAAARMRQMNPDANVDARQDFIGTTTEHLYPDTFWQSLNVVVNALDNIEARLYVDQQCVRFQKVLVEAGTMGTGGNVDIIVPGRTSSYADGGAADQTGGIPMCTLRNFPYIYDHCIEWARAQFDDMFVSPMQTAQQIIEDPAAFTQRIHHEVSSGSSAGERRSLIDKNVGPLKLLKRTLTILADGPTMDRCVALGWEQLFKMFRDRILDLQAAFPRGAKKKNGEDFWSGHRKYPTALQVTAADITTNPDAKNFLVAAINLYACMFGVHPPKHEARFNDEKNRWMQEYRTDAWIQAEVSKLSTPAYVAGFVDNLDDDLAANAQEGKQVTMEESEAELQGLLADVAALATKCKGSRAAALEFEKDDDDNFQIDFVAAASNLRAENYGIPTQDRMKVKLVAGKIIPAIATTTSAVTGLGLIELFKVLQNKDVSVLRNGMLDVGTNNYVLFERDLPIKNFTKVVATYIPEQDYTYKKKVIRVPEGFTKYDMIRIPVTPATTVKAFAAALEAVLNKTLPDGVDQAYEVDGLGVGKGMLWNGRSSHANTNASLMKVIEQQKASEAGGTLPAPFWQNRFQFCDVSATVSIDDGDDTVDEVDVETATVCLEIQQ
Briefly: Leishmania donovani Ubiquitin Activating Enzyme (LdE1). Particulars: 30 µM. In kind it is functional.

The target of test [3] is AMP-activated protein kinase, AMPK (Homo sapiens) (UniProt P54646+O43741+P54619+Q9UGJ0+Q9Y478+Q13131+Q9UGI9). Briefly: AMP-dependent Kinase enzyme assay. An in vitro enzyme assay that detects ADP turnover that is directly proportional to AMPK activity. This uses naive AMPK that is activated during the assay with MK-8722. Particulars: 30 µM. In kind it is functional.
Test [4] deals with Sialic acid-binding Ig-like lectin 9 (Homo sapiens) (UniProt Q9Y336). Description: Hs-Siglec9 ALPHAscreen SOP 20170721. Particulars: 10 µM.
The test system of a further test is Trypanosoma cruzi. Briefly: Trypanosoma cruzi phosphomannomutase and mannose-1-phosphate guanylyltransferase assay. The test is classed as functional. Conditions: 10 µM.
For test [5], the target named is T2, Arginase-2, mitochondrial (Homo sapiens) (UniProt P78540).
T2 sequence (whole entry): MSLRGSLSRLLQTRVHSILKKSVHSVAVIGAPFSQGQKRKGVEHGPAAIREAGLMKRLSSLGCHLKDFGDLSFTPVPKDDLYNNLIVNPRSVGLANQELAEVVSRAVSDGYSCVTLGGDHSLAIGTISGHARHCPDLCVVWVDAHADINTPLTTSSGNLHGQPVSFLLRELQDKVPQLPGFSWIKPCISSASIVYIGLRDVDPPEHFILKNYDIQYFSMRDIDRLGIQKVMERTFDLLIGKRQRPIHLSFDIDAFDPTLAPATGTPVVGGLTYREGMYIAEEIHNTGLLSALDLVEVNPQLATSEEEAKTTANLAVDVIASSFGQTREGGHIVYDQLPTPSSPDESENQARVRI
Briefly: in vitro enzyme assay to detect the production of urea directly proportional to the activity of Arginase II. Note: in the data most compounds retested in dose-response had high values. The test is classed as functional. Particulars: 33.3 µM.

Test [6] addresses T3, Proteasome subunit beta (Trypanosoma cruzi) (UniProt O96673).
T3 sequence (whole entry): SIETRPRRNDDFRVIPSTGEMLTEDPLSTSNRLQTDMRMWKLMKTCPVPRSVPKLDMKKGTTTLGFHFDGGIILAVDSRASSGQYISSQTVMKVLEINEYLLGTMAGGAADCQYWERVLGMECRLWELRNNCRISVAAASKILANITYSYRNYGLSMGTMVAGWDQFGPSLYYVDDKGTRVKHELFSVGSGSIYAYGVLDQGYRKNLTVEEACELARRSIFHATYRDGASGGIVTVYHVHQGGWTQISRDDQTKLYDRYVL
Description: Trypanosoma cruzi proteasome chymotrypsin-like activity (TcProtChymo) assay. Note: in the data most compounds retested in dose-response had high values. The test is classed as functional. Particulars: 9.37 µM.

The species named for another test is Homo sapiens. Briefly: To identify inhibition of the IFN signalling (Jak-Stat) pathway via expression of an eGFP reporter gene under the control of an IFN-stimulated response element (ISRE) containing MxA promoter. In kind it is functional. Conditions: 30 µM.
Test [7] has as its target T4, Tyrosyl-tRNA synthetase, putative (Trypanosoma cruzi (strain CL Brener)) (UniProt Q4DSP6).
T4 sequence (whole entry): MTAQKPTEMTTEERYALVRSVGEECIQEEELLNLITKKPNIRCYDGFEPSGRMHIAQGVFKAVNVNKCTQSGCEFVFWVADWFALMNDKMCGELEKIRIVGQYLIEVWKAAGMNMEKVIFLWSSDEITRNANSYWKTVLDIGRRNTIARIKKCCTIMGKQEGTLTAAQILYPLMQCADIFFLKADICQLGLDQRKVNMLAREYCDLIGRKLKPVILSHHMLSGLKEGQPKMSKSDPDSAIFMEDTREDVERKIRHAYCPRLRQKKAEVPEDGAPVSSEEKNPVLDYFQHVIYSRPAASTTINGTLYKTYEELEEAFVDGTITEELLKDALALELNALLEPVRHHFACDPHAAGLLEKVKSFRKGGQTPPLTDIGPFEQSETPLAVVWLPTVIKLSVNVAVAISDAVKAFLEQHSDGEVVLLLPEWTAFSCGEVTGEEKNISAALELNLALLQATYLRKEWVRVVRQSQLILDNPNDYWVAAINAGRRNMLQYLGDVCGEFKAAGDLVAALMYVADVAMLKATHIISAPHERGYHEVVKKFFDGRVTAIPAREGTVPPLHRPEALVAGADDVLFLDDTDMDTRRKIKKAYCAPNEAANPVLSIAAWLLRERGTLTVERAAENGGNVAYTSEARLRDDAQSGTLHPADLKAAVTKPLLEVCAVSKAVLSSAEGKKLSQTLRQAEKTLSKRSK
Briefly: Trypanosoma cruzi tyrosyl tRNA synthetase (TcYRS) _High Tyrosine SOP. Note: in the data most compounds retested in dose-response had high values. Conditions: 30 µM. In kind it is functional.

Test [8] concerns the target T4, Tyrosyl-tRNA synthetase, putative (Trypanosoma cruzi (strain CL Brener)). Description: Trypanosoma cruzi tyrosyl tRNA synthetase (TcYRS) SOP. The test is classed as functional. Particulars: 30 µM.
Test [9] concerns the target Chromo domain-containing protein 1 (Saccharomyces cerevisiae (strain ATCC 204508 / S288c) (Baker's yeast)) (UniProt P32657). Description: ScCHD-1 Enzyme Inhibition Assay. Note: in the data most compounds retested in dose-response had high values. Particulars: 30 µM. In kind it is functional.

For part of these data: Entries with a potency or affinity are not part of this list.

Chromo domain-containing protein 1 (Saccharomyces cerevisiae (strain ATCC 204508 / S288c) (Baker's yeast)), sequence (P32657 whole entry, the tested form may be a part): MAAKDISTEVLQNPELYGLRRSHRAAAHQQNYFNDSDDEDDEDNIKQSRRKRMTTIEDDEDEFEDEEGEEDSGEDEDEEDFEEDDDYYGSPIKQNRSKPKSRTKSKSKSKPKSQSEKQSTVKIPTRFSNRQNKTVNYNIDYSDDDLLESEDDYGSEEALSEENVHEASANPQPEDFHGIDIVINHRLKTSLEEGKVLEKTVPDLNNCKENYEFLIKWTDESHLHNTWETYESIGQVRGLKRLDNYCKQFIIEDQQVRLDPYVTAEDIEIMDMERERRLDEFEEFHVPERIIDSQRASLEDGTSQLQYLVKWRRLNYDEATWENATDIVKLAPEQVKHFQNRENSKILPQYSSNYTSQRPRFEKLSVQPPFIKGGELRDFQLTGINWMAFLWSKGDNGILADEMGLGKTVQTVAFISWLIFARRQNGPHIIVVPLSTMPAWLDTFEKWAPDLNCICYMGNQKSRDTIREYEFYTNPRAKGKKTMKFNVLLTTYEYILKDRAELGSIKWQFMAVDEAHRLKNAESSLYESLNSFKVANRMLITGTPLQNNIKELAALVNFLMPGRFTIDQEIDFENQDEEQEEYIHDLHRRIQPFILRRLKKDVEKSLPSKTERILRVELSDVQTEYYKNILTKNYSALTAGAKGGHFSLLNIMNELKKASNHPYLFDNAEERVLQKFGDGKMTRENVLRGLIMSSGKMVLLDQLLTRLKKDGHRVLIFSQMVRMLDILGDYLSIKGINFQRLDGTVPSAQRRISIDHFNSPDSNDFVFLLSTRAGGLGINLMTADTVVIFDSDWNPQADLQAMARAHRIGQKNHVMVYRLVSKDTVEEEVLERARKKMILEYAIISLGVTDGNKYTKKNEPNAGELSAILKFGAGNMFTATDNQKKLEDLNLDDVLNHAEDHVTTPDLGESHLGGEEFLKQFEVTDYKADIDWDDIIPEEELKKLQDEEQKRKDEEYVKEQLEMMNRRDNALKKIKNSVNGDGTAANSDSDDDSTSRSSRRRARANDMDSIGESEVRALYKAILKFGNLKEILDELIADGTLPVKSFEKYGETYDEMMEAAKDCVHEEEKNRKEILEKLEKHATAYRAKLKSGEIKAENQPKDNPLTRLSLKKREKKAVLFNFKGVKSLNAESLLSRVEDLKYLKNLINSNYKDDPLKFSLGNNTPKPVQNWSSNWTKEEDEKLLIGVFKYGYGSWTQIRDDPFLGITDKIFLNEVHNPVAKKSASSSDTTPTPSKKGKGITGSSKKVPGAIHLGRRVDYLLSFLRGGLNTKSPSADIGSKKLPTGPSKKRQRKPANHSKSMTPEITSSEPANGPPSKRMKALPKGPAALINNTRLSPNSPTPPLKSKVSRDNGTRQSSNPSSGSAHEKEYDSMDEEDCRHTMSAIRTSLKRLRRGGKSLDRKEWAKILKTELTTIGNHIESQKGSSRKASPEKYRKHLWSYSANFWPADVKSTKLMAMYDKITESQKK
Protein translocase subunit SecA (Escherichia coli (strain K12)), sequence (P10408 whole entry): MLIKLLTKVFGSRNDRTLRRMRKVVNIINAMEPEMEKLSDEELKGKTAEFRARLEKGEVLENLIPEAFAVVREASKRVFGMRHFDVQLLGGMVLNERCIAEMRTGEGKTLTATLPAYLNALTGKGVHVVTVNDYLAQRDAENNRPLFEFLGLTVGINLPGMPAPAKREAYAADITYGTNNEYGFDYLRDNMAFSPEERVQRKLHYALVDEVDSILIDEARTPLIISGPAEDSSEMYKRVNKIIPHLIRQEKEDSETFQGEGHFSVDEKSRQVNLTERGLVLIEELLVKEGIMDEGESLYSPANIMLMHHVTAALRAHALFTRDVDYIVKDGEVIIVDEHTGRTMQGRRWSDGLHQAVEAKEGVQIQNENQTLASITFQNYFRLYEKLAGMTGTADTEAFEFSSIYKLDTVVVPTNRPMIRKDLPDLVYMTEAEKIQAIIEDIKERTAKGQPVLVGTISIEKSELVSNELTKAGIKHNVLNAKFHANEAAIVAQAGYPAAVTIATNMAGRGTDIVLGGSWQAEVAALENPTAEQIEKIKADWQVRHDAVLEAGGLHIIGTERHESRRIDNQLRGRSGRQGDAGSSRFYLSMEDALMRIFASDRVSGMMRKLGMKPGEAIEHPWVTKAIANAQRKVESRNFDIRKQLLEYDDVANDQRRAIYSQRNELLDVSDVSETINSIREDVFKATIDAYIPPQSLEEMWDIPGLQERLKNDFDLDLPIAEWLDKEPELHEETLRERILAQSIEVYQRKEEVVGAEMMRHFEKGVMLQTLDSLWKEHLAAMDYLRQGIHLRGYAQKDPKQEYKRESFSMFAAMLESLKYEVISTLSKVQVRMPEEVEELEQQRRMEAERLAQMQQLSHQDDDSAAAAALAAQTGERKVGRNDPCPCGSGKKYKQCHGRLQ
Sialic acid-binding Ig-like lectin 9 (Homo sapiens), sequence (Q9Y336 whole entry): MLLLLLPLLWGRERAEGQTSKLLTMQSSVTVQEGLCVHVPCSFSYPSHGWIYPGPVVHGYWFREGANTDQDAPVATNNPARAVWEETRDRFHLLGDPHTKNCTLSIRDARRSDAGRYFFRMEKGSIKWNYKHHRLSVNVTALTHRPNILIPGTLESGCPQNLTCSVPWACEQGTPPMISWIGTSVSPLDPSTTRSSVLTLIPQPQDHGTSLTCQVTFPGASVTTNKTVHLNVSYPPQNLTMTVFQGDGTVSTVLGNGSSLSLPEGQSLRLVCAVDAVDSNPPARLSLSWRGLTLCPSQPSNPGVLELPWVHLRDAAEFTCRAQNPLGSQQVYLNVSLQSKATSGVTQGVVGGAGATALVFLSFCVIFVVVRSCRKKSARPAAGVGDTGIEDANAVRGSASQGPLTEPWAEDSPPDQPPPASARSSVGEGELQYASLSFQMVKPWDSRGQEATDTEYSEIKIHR

Turning to `O=C(NCc1ccco1)[C@@]12CCO[C@@H]1CCN(CCN1CCCC1)C2`, the Percent Effect was -6.16% in [1]; 16% in test [2]; -5.27% in test [3]; -2.5% in test [4]; 5.21% with Trypanosoma cruzi; -51.1% in [5]. In addition, the Percent Effect is 18.5% in test [6]; -5.93% in the test listed under Homo sapiens; 6.25% in [7]; 22.5% in test [8]; -12% in test [9].
As for `Cc1cccc(Nc2nccnc2C2CCCN2CC(=O)N(C)C)n1` (centres undefined), the Percent Effect in test [1] was -5.74%; in [2], 8%; in [3], -0.423%; in test [4], 3.06%; in the test on Trypanosoma cruzi, 5.32%; in test [5], -3.5%. Further, the Percent Effect in test [6] is -3.08%; in the test listed under Homo sapiens it was 1.25%; in [7], 4.25%; in test [8] it was 6.41%; in test [9], 3.88%.
Turning to `CCOC(C)c1nc(CN2CCN(c3nccc(C)n3)CC2)cs1` (centres undefined), the Percent Effect is -1.18% in test [1]; 0% in test [2]; -0.85% in test [3]; -1.42% in [4]; 0.386% with Trypanosoma cruzi; -0.476% in test [5]. In addition, the Percent Effect in [6] is 10.2%; in the test listed under Homo sapiens it was -0.937%; in [7], -3.7%; in [8] it was 2.44%; in [9], -2.47%.
As to `Fc1cccc(-c2nc(CN3CCOC(Cn4cncn4)C3)co2)c1` (centres undefined), the Percent Effect in [1] is -1.25%; in test [2], 0%; in test [3], 1.03%; in test [4], 1.46%; with Trypanosoma cruzi, 8.97%; in test [5] it was -1.14%. Also, the Percent Effect in [6] is 4.67%; in the test filed under Homo sapiens it was -3.37%; in [7], 0.493%; in [8] it was 3.8%; in test [9], -3.88%.
As to `COc1ccc(OC)c(CCNC(=O)NC(C)Cn2ccnc2)c1` (centres undefined), the Percent Effect in [1] is -2.99%; in test [2], 10.5%; in test [3], -9.22%; in [4], -3.09%; in the test on Trypanosoma cruzi, -9.77%; in test [5], -6.13%. Further, the Percent Effect is 5.35% in test [6]; 34.6% in the test filed under Homo sapiens; -1.47% in [7]; 4.88% in [8]; -5.83% in [9].
In the case of `Cc1cnc(C(=O)N2CCc3ncnc(C)c3CC2)cn1`, the Percent Effect in test [1] is -2.65%; in test [2], 0%; in test [3], -0.0548%; in test [4], 5.51%; in the test with Trypanosoma cruzi, -1.39%; in test [5], -2.79%. The Percent Effect in test [6] was 15.8%; in the test listed under Homo sapiens, 19.6%; in test [7], 2.08%; in test [8], 11.1%; in test [9], -2.02%.
With `CN1CCN(C(=O)c2ccc(=O)n(C)c2)c2ccccc21`, the Percent Effect is -6.34% in test [1]; 18.9% in [2]; -11% in [3]; 20.6% in test [4]; 3.25% in the test with Trypanosoma cruzi; -0.554% in [5]. Besides, the Percent Effect is 2.51% in test [6]; 6.73% in the test filed under Homo sapiens; 16.8% in test [7]; 25.6% in [8]; -6.38% in test [9].
`CC(C)N(C)C(=O)C1=NOC2(CCN(C(=O)c3ccncc3)C2)C1` (centres undefined): the Percent Effect in [1] is -3.37%; in test [2], 2.74%; in test [3], -0.462%; in [4] it was -1.1%; with Trypanosoma cruzi, -1.79%; in test [5] it was -5.19%. Also, the Percent Effect in [6] is 12.6%; in the test listed under Homo sapiens it was 1.3%; in test [7], 1.04%; in test [8] it was 6.17%; in [9], -0.614%.
Consider `CC(NC(=O)NCCCc1n[nH]c(N)c1C#N)c1cccs1` (centres undefined), for which the Percent Effect in [1] was -4.67%; in test [2] it was 22.8%; in [3] it was 38.5%; in [4], -12.2%; in the test on Trypanosoma cruzi, 6.52%; in test [5] it was -14.1%. Moreover, the Percent Effect in test [6] was 16.6%; in the test filed under Homo sapiens, 15.9%; in test [7] it was 8.37%; in test [8], 24.1%; in [9] it was -7.24%.

The values above are taken from ChEMBL document CHEMBL3988442, “University of Dundee, Small-Polar-MMV Screening Library” (2021).
